# Results taken from PubChem BioAssay (Tox21).
# Calls of active or inactive are those of the source. Calls follow the shape of the dose curve; as a rule, active = well fitted activation curve with a large enough effect in the repeat runs; inconclusive = weak or mixed curves; inactive = flat fitted curve, though single readings scatter. Positions of bridges follow the written chain, without caps; N, C: chain ends. Non-standard residues stand in square brackets, D forms with d. Residues, ends and D or L forms follow the SMILES beside them. hArg = N=C(N)NCCCC[C@H](N)C(=O)O; Mpa = O=C(O)CCS
# Experiment: Caspase-3/7 induction in CHO-K1 cells by small molecules, qHTS assay (AID 1346980); also: nearly all actives have a fitted effect of over 15% in size
# Details: CHO-K1 caspase-3/7 induction, Caspase-Glo luminescence, 17 h; series mostly up to 92.4 µM; caspase-3/7 activation: at the top concentration
# From the text: National Center for Advancing Translational Sciences [NCATS]
# NIH Chemical Genomics Center [NCGC]
# U.S. Environmental Protection Agency [EPA]
# National Institutes of Environmental Health Sciences [NIEHS]
# National Toxicology Program [NTP]
# Apoptosis is a process of programmed cell death and plays a central role in the development of multicellular organisms. It is a highly regulated process and induces cell death by activating caspases, which are the members of cysteine aspartic acid-specific protease (caspase) family. Caspases involved in apoptosis are classified by their mechanism of action as initiator caspases (caspase-2, -8, -9 and -10) and executioner caspases (caspase-3, -6, and -7). Inhibition of apoptosis results in number of cancers, autoimmune diseases, inflammatory diseases and viral infection. To identify small molecule compounds that induce apoptosis, a homogeneous, luminescent Caspase-Glo 3/7 assay was used. Wild type CHO-K1 cells were used to screen Tox21 libraries for identifying caspase-3/7 activity inducers.
# CHO-K1 cells were dispensed at 1,500 per well in 5uL of culture medium into white solid bottom 1536-well plates (Corning Life Sciences, Corning, NY) using a Multidrop Combi (Thermo Scientific, Waltham, MA) dispenser. The assay plates were incubated at 37 C and 5% CO2 for 5hr, and then 23nL of compounds dissolved in DMSO and positive control were transferred using a Pintool station (Wako, San Diego, CA). The assay plates were incubated at 37C and 5% CO2 for 17hr. For caspase-3/7 activity read, 4uL of Caspase-Glo 3/7 reagent (Promega Corporation, Madison, WI) was added to each well of the assay plates using Flying Reagent Dispenser (FRD, Aurora Discovery, San Diego, CA) and incubated the assay plates at room temperature for 30min. The luminescence signal was quantified using a ViewLux plate reader (Perkin Elmer, Shelton, CT).
# % is scaled to controls: 0 for no effect and ±100 for the full control effect.
row,SMILES,caspase-3/7 activation
1,Cn1nnc2c(C(N)=O)ncn2c1=O,2.09% [at 42.5 µM] (inactive)
2,CCOc1cccc(N)c1,0.0286% (inactive)
3,CCCc1ccc(O)cc1,0.199% (inactive)
4,COc1ccc2c(c1)c1c3n2CCN(C)C3=NCC1,0.893% [at 42.5 µM] (inactive)
5,CC(=O)O[C@H]1C[C@@H]2CC[C@@]1(C)C2(C)C,-0.491% (inactive)
6,CCCCCCCCCCCCCCCCCCOCCO,-1.25% [at 19 µM] (inactive)
7,CC(=O)O[Si](C)(OC(C)=O)OC(C)=O,0.0673% (inactive)
8,COC(=O)/C=C\C(=O)O,-0.634% (inactive)
9,CCOC(CN1CCN(CC(C)C(=O)c2ccccc2)CC1)c1ccccc1 (stereo not given),0.336% [at 19 µM] (inactive)
10,O=C1CCCCO1,-0.279% (inactive)
11,CCCCCCCCCCCCCBr,0.682% (inactive)
12,CC(=O)Nc1ccc(OC(=O)c2ccccc2OC(C)=O)cc1,-0.0011% [at 42.5 µM] (inactive)
13,O=Cc1ccccc1Cl,0.0943% (inactive)
14,CNCCS(=O)(=O)O,-0.0286% (inactive)
15,CC1c2ccccc2CN1NC(=O)c1ccc(Cl)c(S(N)(=O)=O)c1 (stereo not given),0.692% [at 42.5 µM] (inactive)
16,CC1=C(C(=O)O)N2C(=O)[C@@H](NC(=O)[C@H](N)c3ccccc3)[C@H]2SC1,1.06% [at 42.5 µM] (inactive)
17,CC/C=C\CCOC(=O)c1ccccc1O,-0.495% (inactive)
18,NC(=O)[C@@H]1CSSCCC(=O)N[C@@H](CCCCN=C(N)N)C(=O)NCC(=O)N[C@@H](CC(=O)O)C(=O)N[C@@H](Cc2c[nH]c3ccccc23)C(=O)N2CCC[C@H]2C(=O)N1 ([Mpa][hArg]GDWPC-NH2; disulfide 1-7),-0.609% [at 42.5 µM] (inactive)
19,O=C(O)[C@H](O)c1ccccc1,1.3% [at 42.5 µM] (inactive)
20,O=C(O)CSCC(=O)NC1CCSC1=O (stereo not given),-0.707% [at 42.5 µM] (inactive)

row,SMILES,caspase-3/7 activation
1,CC(=O)CC(=O)Nc1ccc(C)cc1C,0.0576% (inactive)
2,CCCCOCC(C)O (stereo not given),-1.73% (inactive)
3,CCCCOC(=O)C(C)O (stereo not given),0.811% (inactive)
4,CC(=O)OC(C)=O,0.0881% (inactive)
5,CCC(C)C(=O)OCCc1ccccc1 (stereo not given),0.347% (inactive)
6,COC(C)(OC)OC,-0.718% (inactive)
7,O=C(Cl)c1ccccc1[N+](=O)[O-],-1.07% (inactive)
8,Cc1cc(C)c(C(=O)O)c(C)c1,-1.21% (inactive)
9,N#CCC(=O)NN,-0.21% [at 42.5 µM] (inactive)
10,OC[C@H]1O[C@@H](O[C@@H]2[C@@H](CO)O[C@](O)(CO)[C@H]2O)[C@H](O)[C@@H](O)[C@H]1O,0.0245% [at 42.5 µM] (inactive)
11,CCC(=O)c1c(O)cc(O)cc1O,-0.487% [at 42.5 µM] (inactive)
12,CC1(C)Oc2ccc(C#N)cc2[C@@H](N2CCCC2=O)[C@@H]1O,1.75% [at 42.5 µM] (inactive)
13,NCC1(Cc2noc(=O)[nH]2)CCCCC1,0.769% (inactive)
14,CCOc1ccccc1OCC1CNCCO1 (stereo not given),-0.727% [at 42.5 µM] (inactive)
15,COc1cc(OC)nc(O[C@H](C(=O)O)C(OC)(c2ccccc2)c2ccccc2)n1,0.5% [at 42.5 µM] (inactive)
16,OC[C@@H](O)C(O)[C@@H](O)CO (stereo not given in full),-0.237% (inactive)
17,CCCC(=O)OC/C=C(\C)CCC=C(C)C,-0.737% (inactive)
18,CC(C)C1OCCN1CCOC(=O)NCCCCCCNC(=O)OCCN1CCOC1C(C)C (stereo not given),-0.223% (inactive)
19,CC(=O)c1cc(C)oc1C,0.307% (inactive)
20,CCCCCCC1(C)CCC(=O)O1 (stereo not given),2.79% (inactive)
